# Data: the supplement of paper PMC6555819
# How the values were obtained:
# Test in all cases: PBM binding z-score (relative to random genomic background probes); higher = stronger binding; sequences stand for … in GC…GCGATTGACAGCGTAGAATGAAGG
# [1] = tested on: RARb homodimer (NR concentration 270 nM)
# Method in brief: (§1)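 Ligand-free nuclear receptor dimers were bound for 1 h to custom Agilent 4×180K protein-binding microarrays. Detection used antibodies against each partner (one per run). Binding z-scores rest on regression-normalized fluorescence, with random background probes as the reference.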
# [2] = tested on: RARg:RXRa (NR concentration 270 nM, RXRa partner concentration 90 nM)
# Method in brief: as §1
# [3] = tested on: RARg homodimer (NR concentration 270 nM)
# Method in brief: as §1
# [4] = tested on: RXRa DBDmut IVT, anti-RXR (DBD mutation: RXRa K156A/R161A, NR concentration 90 nM)
# Method in brief: as §1
# [5] = tested on: RXRa homodimer (NR concentration 180 nM)
# Method in brief: as §1
# [6] = tested on: THRa:RXRa (NR concentration 90 nM, RXRa partner concentration 90 nM)
# Method in brief: as §1
# [7] = tested on: THRa homodimer (NR concentration 90 nM)
# Method in brief: as §1
# [8] = tested on: VDR homodimer (NR concentration 270 nM)
# Method in brief: as §1
Sequence,PBM binding z-score [1],PBM binding z-score [2],PBM binding z-score [3],PBM binding z-score [4],PBM binding z-score [5],PBM binding z-score [6],PBM binding z-score [7],PBM binding z-score [8]
CAAACTAGGTCAATAGGTCAAAGTCCGCTTCCCG,5.26,7.95,6.55,2.03,6.54,3.62,1.05,2.03
GGAACGAGGGCGAGTTGATAGCAGAGTTTGATGG,-0.0873,-0.0842,0.176,1.73,0.0566,-0.305,-0.578,1.12
AATACAGGGTAATCGTAGGCCAGAGTACGCACAG,0.578,0.923,0.637,-0.324,0.61,1.34,-0.13,0.508
CCAGACTGGTGAGAAGGTAACTCAGCCTCGATTA,-0.313,-0.398,-0.424,-0.127,-0.237,-0.0936,-0.27,-0.352
AGGCAAAGTTCAGGACGAGGTAACGTAAAGCACG,3.36,4.68,5.16,2.98,3.23,3.87,1.95,2.35
TCATATAGGTAAATGTTAGGTGAAAGTCCGATCT,0.881,0.623,0.326,2.12,1.09,2.51,1.58,0.982
GCTCGGAGGACAAGCTCAGAGCTTTGTCCGTAGA,-0.256,-0.416,0.0982,-0.613,-1.03,0.34,-0.504,-0.467
CAAACTAGGTCAAAGGTCCAAGTCGAGCCAACCA,3.54,4.98,5.05,2.31,5.69,3.15,0.728,1.77
TCTCTGAGGACACGAAGGTCAGAGCTTTCCAGAG,3.87,3.32,3.9,1.21,1.92,4.11,4.02,1.71
CGTCCAAAGTCAAGGTCAGTGAAAGAGACTCGAA,3.54,3,3.58,1.13,2.53,3.03,2.06,1.29
TGAAGGAGGTTAAAGATCAGGGAACGTGGCGTCG,1.01,1.89,0.932,-0.223,3.25,1.26,0.214,0.438
AGGCAAAGTTCACTAGGTAACGTAAGATTCAGCT,3.64,4.78,5.51,4.22,3.75,2.15,0.37,4.15
TCTTGTAGATCGAGCAGGTTAAGAAAGCCTGAGT,-0.141,-0.28,-0.423,0.213,0.0253,0.0849,-0.506,-0.257
AATACAGGGTCATCGTAGGCGAGAGTACGCACAG,3.47,5.58,4.77,3.52,6.54,4.45,1.32,3.54
CCTACAGGGCCATCAGGTCATTGATATCAACGTT,2.75,2.63,2.35,0.562,1.63,3.26,2.79,1.45
CCTTCTGGGCCACGAAAGGTCATTGATTCAGTGA,4.62,4.94,4.61,0.819,5.38,4.04,0.878,2.42
TCTCGGAGGACACGAAAGGTCAGATCTCGACATC,4.71,4.58,4.87,1.53,3.65,3.82,1.45,1.13
AGAATTAGGTTATTAAGATCAGGGAATTGCGGTC,0.844,0.403,0.569,0.599,0.275,0.913,0.502,0.494
TCTTTTAGATCAATAGAGGTTAAGAAAGTGCGCT,1.25,1.22,1.09,0.967,1.58,2.4,-0.64,0.459

Sequence,PBM binding z-score [1],PBM binding z-score [2],PBM binding z-score [3],PBM binding z-score [4],PBM binding z-score [5],PBM binding z-score [6],PBM binding z-score [7],PBM binding z-score [8]
CTCGAAAGGACGGTTGAGGTGAGTATACGGATAA,0.363,0.406,0.541,-0.024,0.139,2.93,0.887,0.0364
ACTATTAGTTGACTCAGGGCAACCGATACGACGC,0.937,0.721,0.905,0.661,0.488,1.5,0.878,0.644
ACTAGCAGGCCAAGTTCGGGTCACTCAAACAAAG,2.96,3.14,2.14,0.623,1.81,3.55,2.61,2.1
CCTAGCAGGCCAGGGTTACTCAAGCATTTCGCTT,0.0028,-0.0642,-0.141,-0.596,0.113,0.382,-0.445,-0.788
CGTACAAGGTCAATGCTAGGTCAGTGAAAGCATT,5.18,7.9,7.1,3.82,6.04,4.45,3.05,3.22
TTACCAAGGTGAATGGTCGTTGATGCACGCCTTG,0.707,0.538,0.576,-0.0991,0.73,1.47,0.775,0.132
CCTAGCAGGCCAGAGTCACTCAAGCATTTCGCTT,-0.596,-0.447,-0.706,-0.204,-0.442,-0.569,-0.769,-0.726
TTACCAAGGTGAGCTGAGGTCGTTAATCCAACTC,1.49,0.963,0.731,-0.172,1.12,4.42,1.8,1.33
CGAACTAGGTCATCCACGACAGTGAATACATTGA,2.85,3.96,4.77,2.28,2.9,2.79,1.22,1.44
TCTTGTAGATCAGCGGGTTAAGAAAGCTGGCCAA,0.0505,-0.0561,-0.559,0.982,0.349,0.0519,-0.241,-0.169
CCGACTGGTGCAAAGGTTACCATACTCAGTACGA,2.08,2.07,1.32,0.63,2.93,1.45,0.0703,0.351
ACTCGGAGGACAAAGGCCAGAGCTACGCCAGTGA,0.873,0.907,1.26,0.472,-0.212,0.389,-0.475,-0.537
CGTCAAAGTTCAACTAAGCTAACGTAAAGCACGC,4.31,5.83,6.59,4.75,5.2,2.48,0.187,3.66
ACAGATAGGTGAGTGAAGGTAACTCAGCTGGACG,0.126,0.246,0.547,-0.347,0.347,1.65,-0.341,-0.149
GCTATTAGTTGAAAGGGCAACTGAATGATTCTCG,1.9,1.45,1.31,0.912,1.25,0.832,-0.217,0.256
GTACCAAGGTGTATAGGTCGTTGATGAGTAGGCG,0.761,0.597,0.288,0.186,0.791,0.249,-0.307,0.945
CCTCGGAGGACAGAAGGTCAGACCTGTCCGCTTT,3.7,3.17,3.3,0.392,2.08,2.39,-0.0906,0.229
TCGAGTAGGTTAGTAGGGGCATTCAGCCAACATA,0.576,0.0411,-0.0163,0.422,0.366,0.542,0.108,0.677
TCTAGTTGGTCACGGAGGTGACACACGACGGGTA,1.71,1.6,1.86,0.0966,1.37,1.47,0.665,0.176

Sequence,PBM binding z-score [1],PBM binding z-score [2],PBM binding z-score [3],PBM binding z-score [4],PBM binding z-score [5],PBM binding z-score [6],PBM binding z-score [7],PBM binding z-score [8]
CCTACTGGGCCATCAGGTCATTAATATCAACGTT,2.55,1.64,1.8,0.551,0.85,2.99,2.9,1.56
TCTCGGAGGACACGAATGGTCAGAGCTCGACATC,0.664,0.332,1.29,0.733,0.156,1.01,0.00528,-0.606
GCTGCTAGGTCAAATGATGGTCAGCTAAAGCTCG,3.24,5.08,5.22,1.89,3.09,2.78,0.255,-0.00739
TCTTATAGGTAAAGGTGAAAGTCGAACGATATGA,1.59,1.84,1.45,1.1,2.43,1.39,0.153,0.315
CCGAGTAGGGTATGGGGCATTCAGGCAACGGTGA,0.595,-0.153,-0.189,-0.938,0.102,0.159,0.0739,0.36
ACTCGGAGGACAAAGGTCAGCGCTACGCCAGTGA,4.95,6.38,5.4,1.36,5.69,3.54,0.928,1.34
TCTATTAGTTGATTAGTGCAACCGAAACAGCGGA,0.0135,0.467,0.362,0.964,0.333,0.158,0.00829,0.654
AGAATGAGGTTAAGATCAGGCAAACAGAATACAT,0.764,2.13,1.63,0.944,2.49,2.86,0.441,0.247
CCCACTGGGCCAAAGGTCATTGATTCCAATGCTC,4.72,5.82,4.39,0.468,6.2,3.27,0.821,2.28
CGCACGAGGGCATGAGTTGATAGCAAATGCCGAT,1.2,1.1,1.72,2.41,0.956,1.3,0.0381,1.63
AGTCAAAGTTCTGGACGAGGTAACGTAAAGCACG,-0.148,0.171,0.32,-0.639,0.0678,1.41,0.761,-0.322
TAGCCTAGGTCAGTGGGCCAGTATAGTACGCATC,2.1,2.45,3.58,-0.571,1.03,1.29,-0.197,-0.446
GCACACAGGTGAAACGCAGGTAACTCAGGGTGGC,0.327,1.15,0.263,-0.192,0.954,1.47,-0.486,-0.299
TGTATGAGGTTATAAGATCAGGGAACGTTGCAAA,0.472,1.82,1.46,1.02,1.85,2.08,0.546,0.837
GCTTACGGGTCAAAGGTTATAGAATGAATAGAAT,3.44,6.87,5.16,2.45,9.56,3.89,0.468,1.96
ACTATTAGTTGAGACGAGGGTAACCGATAGGTTG,0.218,0.256,0.596,0.227,0.443,1.55,-0.208,0.283
AGATGTAGGTTACATCCGGGTCATTCAGGCTATG,2.87,3.6,2.14,0.74,3.33,3.72,2.08,2.53
CAGCCTAGGTCAGGGGCAGTATAGGAGGAACGTT,2.99,3.27,4.18,-0.191,1.91,2.37,0.948,0.103
GGAACGAGGGCAAAGTTGATAGCCTCTGTCGACG,1.42,2.14,1.91,2.49,1.84,1.35,-0.295,1.54
